According to the supplement of paper PMC11732987, “Enantioselective OTUD7B fragment discovery through chemoproteomics screening and high-throughput optimisation” (Communications Chemistry, 2025):

Columns and labels:
Experiment in all cases: log2 ratio of Biotin-Ahx-Ub-VS probe labelling (fragment/DMSO); higher = less target engagement (more negative = stronger competition), active = hit call of the paper (q ≤ 0.05, log2 ratio ≤ -1)
Conditions in all cases: compound concentration: 200 uM; treatment time: 3 h
ALG13 = target: T1, ALG13 (UniProt Q9NP73)
T1 sequence (whole entry): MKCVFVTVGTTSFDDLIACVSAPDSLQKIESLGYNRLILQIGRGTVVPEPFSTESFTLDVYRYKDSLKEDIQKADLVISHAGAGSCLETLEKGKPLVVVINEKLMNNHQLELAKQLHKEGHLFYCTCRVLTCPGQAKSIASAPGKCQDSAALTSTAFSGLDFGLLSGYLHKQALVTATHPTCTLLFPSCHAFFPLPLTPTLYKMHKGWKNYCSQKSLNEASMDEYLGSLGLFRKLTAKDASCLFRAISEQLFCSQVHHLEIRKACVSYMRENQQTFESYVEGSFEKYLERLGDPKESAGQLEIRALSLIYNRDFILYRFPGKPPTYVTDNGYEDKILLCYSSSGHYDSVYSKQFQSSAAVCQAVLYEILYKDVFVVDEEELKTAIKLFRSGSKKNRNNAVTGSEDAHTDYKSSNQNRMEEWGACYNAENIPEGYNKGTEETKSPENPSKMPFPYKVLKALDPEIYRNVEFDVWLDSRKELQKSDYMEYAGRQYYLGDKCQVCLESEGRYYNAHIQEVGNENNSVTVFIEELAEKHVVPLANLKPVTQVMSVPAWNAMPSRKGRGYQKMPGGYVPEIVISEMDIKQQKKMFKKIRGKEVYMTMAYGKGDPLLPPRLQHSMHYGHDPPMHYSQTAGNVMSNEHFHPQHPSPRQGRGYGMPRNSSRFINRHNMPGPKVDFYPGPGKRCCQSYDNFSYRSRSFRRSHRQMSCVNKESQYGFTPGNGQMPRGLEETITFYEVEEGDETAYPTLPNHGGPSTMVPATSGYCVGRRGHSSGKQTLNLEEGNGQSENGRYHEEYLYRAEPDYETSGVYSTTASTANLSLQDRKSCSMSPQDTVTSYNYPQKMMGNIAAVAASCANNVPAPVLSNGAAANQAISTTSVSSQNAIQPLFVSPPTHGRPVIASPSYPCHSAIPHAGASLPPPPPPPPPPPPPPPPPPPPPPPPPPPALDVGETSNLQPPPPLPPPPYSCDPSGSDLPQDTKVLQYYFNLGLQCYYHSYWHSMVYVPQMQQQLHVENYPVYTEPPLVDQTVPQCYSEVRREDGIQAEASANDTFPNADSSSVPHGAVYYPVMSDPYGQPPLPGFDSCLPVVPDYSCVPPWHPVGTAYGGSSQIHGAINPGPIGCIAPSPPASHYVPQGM
In short: (§1)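 HEK293T lysate, 495 µg per sample in Tris/CHAPS/IGEPAL buffer with protease inhibitors, was treated in triplicate with fragment at 200 µM or vehicle for 3 h and then with Biotin-Ahx-Ub-VS at 0.5 µM final for 1 h. Labelled DUBs were NeutrAvidin-enriched, digested with LysC and trypsin, and run by diaPASEF LC-MS/MS. Spectronaut label-free quantities were global-median-normalised, and values are average log2 fragment/vehicle ratios by unpaired t-test on proteins with ≥2 unique peptides.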

ATXN3 = ATXN3 (UniProt P54252)
ATXN3, sequence (P54252 whole entry): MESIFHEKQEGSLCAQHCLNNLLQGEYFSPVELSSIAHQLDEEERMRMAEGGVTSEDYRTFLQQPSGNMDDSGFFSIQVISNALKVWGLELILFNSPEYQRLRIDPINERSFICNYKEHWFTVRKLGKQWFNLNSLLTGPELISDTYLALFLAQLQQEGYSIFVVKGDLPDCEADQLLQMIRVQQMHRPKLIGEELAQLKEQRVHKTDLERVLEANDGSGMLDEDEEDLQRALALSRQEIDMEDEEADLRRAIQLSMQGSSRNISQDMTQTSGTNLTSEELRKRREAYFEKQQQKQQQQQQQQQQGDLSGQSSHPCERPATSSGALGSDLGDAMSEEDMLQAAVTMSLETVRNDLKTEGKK
In short: as §1

BAP1 = target: T2, BAP1 (UniProt Q92560)
T2 sequence (whole entry): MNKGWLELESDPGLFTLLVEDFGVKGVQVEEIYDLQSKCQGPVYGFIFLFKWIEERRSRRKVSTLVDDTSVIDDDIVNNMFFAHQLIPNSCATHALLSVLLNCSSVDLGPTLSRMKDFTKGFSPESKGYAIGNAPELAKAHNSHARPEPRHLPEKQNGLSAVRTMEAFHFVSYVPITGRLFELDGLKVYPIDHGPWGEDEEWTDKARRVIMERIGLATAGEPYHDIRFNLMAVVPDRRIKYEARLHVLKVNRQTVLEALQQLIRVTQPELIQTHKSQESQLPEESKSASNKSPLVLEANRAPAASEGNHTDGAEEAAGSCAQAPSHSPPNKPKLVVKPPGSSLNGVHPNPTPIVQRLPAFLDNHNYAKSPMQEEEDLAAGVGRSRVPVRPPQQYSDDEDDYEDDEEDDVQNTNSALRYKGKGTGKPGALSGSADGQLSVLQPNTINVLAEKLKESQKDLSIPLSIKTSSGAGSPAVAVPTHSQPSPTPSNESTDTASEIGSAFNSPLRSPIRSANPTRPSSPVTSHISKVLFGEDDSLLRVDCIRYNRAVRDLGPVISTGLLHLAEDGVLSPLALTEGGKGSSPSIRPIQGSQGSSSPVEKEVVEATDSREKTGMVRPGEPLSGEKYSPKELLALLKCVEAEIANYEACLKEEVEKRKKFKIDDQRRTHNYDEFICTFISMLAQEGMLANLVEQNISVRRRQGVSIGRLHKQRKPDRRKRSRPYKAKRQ
In short: as §1

EIF3F = EIF3F (UniProt O00303)
EIF3F, sequence (O00303 whole entry): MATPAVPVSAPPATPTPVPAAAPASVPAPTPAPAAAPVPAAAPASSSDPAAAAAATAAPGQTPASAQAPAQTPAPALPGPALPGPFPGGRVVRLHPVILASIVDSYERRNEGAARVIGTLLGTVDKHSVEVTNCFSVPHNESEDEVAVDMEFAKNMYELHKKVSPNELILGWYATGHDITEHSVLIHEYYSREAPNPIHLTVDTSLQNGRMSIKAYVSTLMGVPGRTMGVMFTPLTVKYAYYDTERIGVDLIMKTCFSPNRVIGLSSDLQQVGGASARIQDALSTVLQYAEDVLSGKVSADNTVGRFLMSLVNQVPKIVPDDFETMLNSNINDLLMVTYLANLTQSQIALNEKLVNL
In short: as §1

EIF3H = EIF3H (UniProt O15372)
EIF3H, sequence (O15372 whole entry): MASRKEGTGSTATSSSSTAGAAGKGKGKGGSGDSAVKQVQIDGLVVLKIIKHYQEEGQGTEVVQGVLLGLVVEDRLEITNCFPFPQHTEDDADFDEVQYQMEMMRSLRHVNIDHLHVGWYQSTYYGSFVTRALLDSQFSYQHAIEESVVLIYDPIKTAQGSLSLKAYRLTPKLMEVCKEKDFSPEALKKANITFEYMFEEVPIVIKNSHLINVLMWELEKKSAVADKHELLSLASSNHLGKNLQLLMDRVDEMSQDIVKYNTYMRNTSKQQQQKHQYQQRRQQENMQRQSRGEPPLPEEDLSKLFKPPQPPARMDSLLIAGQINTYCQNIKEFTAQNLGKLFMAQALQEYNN
In short: as §1

FAM105A = target: T3, FAM105A (UniProt Q9NUU6)
T3 sequence (whole entry): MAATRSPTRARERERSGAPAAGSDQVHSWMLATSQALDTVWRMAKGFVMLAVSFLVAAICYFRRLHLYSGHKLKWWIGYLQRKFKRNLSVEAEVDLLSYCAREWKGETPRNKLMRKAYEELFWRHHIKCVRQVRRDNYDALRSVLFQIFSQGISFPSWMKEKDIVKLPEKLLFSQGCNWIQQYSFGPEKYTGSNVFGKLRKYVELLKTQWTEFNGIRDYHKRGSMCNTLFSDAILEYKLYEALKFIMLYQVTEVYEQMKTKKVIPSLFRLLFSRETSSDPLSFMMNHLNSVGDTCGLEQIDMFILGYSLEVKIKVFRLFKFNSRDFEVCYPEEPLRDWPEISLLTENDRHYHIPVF
In short: as §1

OTUB1 = OTUB1 (UniProt Q96FW1)
OTUB1, sequence (Q96FW1 whole entry): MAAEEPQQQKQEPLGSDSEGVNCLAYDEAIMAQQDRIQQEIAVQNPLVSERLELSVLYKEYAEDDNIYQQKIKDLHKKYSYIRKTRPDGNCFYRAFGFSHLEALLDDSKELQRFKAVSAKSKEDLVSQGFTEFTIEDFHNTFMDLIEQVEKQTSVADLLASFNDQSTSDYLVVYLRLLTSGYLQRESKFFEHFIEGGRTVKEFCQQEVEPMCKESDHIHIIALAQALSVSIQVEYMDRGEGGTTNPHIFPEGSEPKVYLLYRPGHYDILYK
In short: as §1

OTUD4 = target: T4, OTUD4 (UniProt Q01804)
T4 sequence (whole entry): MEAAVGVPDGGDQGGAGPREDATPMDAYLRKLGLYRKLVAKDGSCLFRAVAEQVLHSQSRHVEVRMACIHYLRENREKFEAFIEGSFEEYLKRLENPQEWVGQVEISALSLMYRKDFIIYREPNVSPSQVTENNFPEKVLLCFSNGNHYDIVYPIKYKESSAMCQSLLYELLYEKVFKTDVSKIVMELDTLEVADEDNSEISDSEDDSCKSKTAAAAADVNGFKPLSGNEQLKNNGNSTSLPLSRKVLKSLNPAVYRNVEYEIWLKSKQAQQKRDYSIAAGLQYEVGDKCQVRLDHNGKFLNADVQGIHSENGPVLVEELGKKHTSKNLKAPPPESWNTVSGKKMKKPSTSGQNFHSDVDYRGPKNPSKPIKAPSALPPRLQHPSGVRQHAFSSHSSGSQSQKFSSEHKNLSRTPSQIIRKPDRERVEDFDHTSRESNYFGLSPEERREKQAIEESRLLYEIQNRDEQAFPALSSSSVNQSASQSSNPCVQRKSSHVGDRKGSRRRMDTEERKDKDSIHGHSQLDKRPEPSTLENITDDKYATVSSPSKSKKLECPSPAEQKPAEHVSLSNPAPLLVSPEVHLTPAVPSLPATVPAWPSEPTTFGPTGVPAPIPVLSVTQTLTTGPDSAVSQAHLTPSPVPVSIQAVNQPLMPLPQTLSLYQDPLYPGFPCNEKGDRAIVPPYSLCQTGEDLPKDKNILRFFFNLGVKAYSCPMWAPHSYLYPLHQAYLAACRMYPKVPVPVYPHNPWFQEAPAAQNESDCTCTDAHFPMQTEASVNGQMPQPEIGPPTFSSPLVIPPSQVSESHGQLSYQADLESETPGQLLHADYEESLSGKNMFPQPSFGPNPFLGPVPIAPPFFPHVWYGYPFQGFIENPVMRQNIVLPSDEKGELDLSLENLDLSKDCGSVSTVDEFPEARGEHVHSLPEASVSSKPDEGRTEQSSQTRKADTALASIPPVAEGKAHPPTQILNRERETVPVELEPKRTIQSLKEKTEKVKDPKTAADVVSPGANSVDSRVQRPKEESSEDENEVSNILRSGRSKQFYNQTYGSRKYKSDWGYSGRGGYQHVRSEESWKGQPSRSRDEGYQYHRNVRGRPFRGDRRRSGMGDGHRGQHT
In short: as §1

OTUD5 = target: T5, OTUD5 (UniProt Q96G74)
T5 sequence (whole entry): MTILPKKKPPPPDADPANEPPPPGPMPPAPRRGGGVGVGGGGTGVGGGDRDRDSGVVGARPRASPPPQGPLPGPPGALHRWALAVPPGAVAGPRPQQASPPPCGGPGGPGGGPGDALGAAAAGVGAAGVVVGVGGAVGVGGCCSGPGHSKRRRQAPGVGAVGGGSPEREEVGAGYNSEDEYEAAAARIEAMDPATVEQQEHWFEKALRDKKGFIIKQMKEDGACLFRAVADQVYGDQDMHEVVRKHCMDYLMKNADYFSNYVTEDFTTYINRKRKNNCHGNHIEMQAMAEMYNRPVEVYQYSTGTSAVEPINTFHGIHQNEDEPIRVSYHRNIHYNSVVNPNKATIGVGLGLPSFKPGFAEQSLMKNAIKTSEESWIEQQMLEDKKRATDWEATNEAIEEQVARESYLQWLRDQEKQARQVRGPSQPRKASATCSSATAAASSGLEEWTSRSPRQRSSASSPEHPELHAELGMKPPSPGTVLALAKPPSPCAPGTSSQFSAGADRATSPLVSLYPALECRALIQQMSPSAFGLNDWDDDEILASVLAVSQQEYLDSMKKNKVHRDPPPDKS
In short: as §1

Measured: log2 ratio of Biotin-Ahx-Ub-VS probe labelling

Cc1nnc(C(NC(=O)CCl)c2ccccc2)n1C (centres undefined)
inactive: ALG13 -0.558 | ATXN3 0.355 | BAP1 0.428 | EIF3F 0.534 | EIF3H 0.24 | FAM105A 0.549 | OTUB1 -0.00852 | OTUD4 0.483 | OTUD5 0.385
